Test [1] can be described thus: NCI Yeast Anticancer Drug Screen. Data for the rad50 strain (AID 155).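 Further: 0% = growth of vehicle-only cultures of the same strain.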 To be noted: S. cerevisiae rad50 strain growth inhibition; at 50.0 µM; stronger effect = higher value. The procedure, abridged: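 Compounds were tested on a yeast strain with an engineered DNA damage repair alteration; the reported value is growth inhibition normalised to vehicle treatment.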
A short description of test [2]: NCI Yeast Anticancer Drug Screen. Data for the mec2-1 strain (AID 157). Particulars: S. cerevisiae mec2-1 strain, at 50.0 µM, stronger effect = higher value. An outline of the steps: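 Using mec2-1 yeast: add compound, measure growth, express inhibition versus vehicle-treated cultures.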
Test [3] in a line: NCI Yeast Anticancer Drug Screen. Data for the sgs1 mgt1 strain (AID 161).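 Further: 0% = growth of cultures given vehicle only.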 To be noted: S. cerevisiae sgs1 mgt1 strain, at 50.0 µM, stronger effect = higher value. The procedure, abridged: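 Growth of a repair-deficient yeast mutant was monitored after compound treatment and expressed as inhibition relative to vehicle-treated cultures.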
Test [4] in a line: NCI Yeast Anticancer Drug Screen. Data for the cln2 rad14 strain (AID 165).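 Further: 0% = growth equal to vehicle treated cultures.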 To be noted: S. cerevisiae cln2 rad14 strain, at 50.0 µM, stronger effect = higher value. An outline of the steps: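 Yeast strain cln2 rad14, bearing defects in cell cycle control and DNA repair, serves as the test system; values reflect growth inhibition compared with vehicle.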
The nature of test [5]: NCI Yeast Anticancer Drug Screen. Data for the bub3 strain (AID 167). Particulars: S. cerevisiae bub3 mutant strain, at 50.0 µM, stronger effect = higher value. The procedure, abridged: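 Growth of a checkpoint-deficient yeast mutant is measured after compound exposure. Values represent inhibition relative to vehicle.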
A short description of test [6]: NCI Yeast Anticancer Drug Screen. Data for the mlh1 rad18 strain (AID 175). To be noted: S. cerevisiae mlh1 rad18 strain growth inhibition; at 50.0 µM; stronger effect = higher value. The procedure, abridged:
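Steps: expose repair-defective yeast to compound; measure growth; express inhibition against vehicle-treated controls.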

“And” between values parts separate entries of the source, which are not always exact repeats. Equal entries are not always repeated. Compounds without any hit were thinned out: in the full panel of roughly 79,000, 15% have a hit. The source holds several records for some structures; these can differ, active in one and inactive in another. The source made the active and inactive calls. No stated cut-off is given here; in the data, active means growth inhibition above about 70%; inactive means the rest.

The values below come from PubChem BioAssay (NCI).

Consider `O=C(Nc1nn[nH]n1)c1nc(-c2ccccc2)cc(=O)[nH]1`, for which the growth inhibition in test [1] was -15.6% (inactive) and -10.2% (inactive); in test [2] it was -3.75% (inactive) and 9.5% (inactive); in test [3], 7.35% (inactive) and 5.4% (inactive); in test [4] it was -49.8% (inactive) and 1.15% (inactive); in test [5], 5.7% (inactive) and -5.95% (inactive); in test [6], 1.95% (inactive) and -2.25% (inactive).
For the molecule `O=C(OC(=C(c1ccccc1)c1ccccc1)c1ccccc1)c1ccccc1`, the growth inhibition was 12.8% (inactive) and -6.95% (inactive) in test [1]; -0.2% (inactive) and -10.2% (inactive) in test [2]; -4.45% (inactive) and 15.2% (inactive) in test [3]; -9.6% (inactive) and -22.2% (inactive) in test [4]; -0.05% (inactive) and 5.6% (inactive) in test [5]; 11.2% (inactive) and 20.4% (inactive) in test [6].
For `O=C1C(Br)CCCCCCCCCC1Br` (configuration not stated), the growth inhibition in test [1] was -26.2% (inactive) and 45% (inactive); in test [2], -6.4% (inactive) and 11.2% (inactive); in test [3], 4.05% (inactive) and 50% (inactive); in test [4], -3.1% (inactive) and 22.9% (inactive); in test [5], -12.3% (inactive) and 24.4% (inactive); in test [6] it was 0.9% (inactive) and 36.4% (inactive).
In the case of `OC1CCCC(O)C1O` (configuration not stated), the growth inhibition in test [1] was 1.25% (inactive) and 6.1% (inactive); in test [2], -2.7% (inactive) and -12.9% (inactive); in test [3] it was 14.1% (inactive) and 9.8% (inactive); in test [4] it was -7.2% (inactive) and -2% (inactive); in test [5] it was 3.9% (inactive) and 20.6% (inactive); in test [6] it was -2.65% (inactive) and -4.4% (inactive).
`CCCC(=O)Oc1ccccc1C(C)C`: the growth inhibition was 12.5% (inactive) and 2.75% (inactive) in test [1]; 11.9% (inactive) and -21.8% (inactive) in test [2]; 11% (inactive) and -5.25% (inactive) in test [3]; 14.1% (inactive) and -8.9% (inactive) in test [4]; 6.8% (inactive) and -0.15% (inactive) in test [5]; 1.65% (inactive) and -19.6% (inactive) in test [6].
Turning to `CC1=NN(c2ccc([N+](=O)[O-])cc2)C(=O)C1[N+](=O)[O-]` (configuration not stated) (tested in a mixture with another compound), the growth inhibition in test [1] was 20.1% (inactive) and 26.6% (inactive); in test [2] it was 1.95% (inactive) and 2.9% (inactive); in test [3], 12.3% (inactive) and 34.4% (inactive); in test [4] it was 14.8% (inactive) and 13.1% (inactive); in test [5], -1.75% (inactive) and -1.25% (inactive); in test [6] it was 3.35% (inactive) and 12.8% (inactive).
Regarding `O=S(=O)(O)CCO`, the growth inhibition in test [1] was 13.6% (inactive) and -1.9% (inactive); in test [2], -8.35% (inactive) and -8.7% (inactive); in test [3], 20.7% (inactive) and 9.75% (inactive); in test [4], 19.1% (inactive) and 16.2% (inactive); in test [5], 0.3% (inactive) and -3.5% (inactive); in test [6], 2.25% (inactive) and 28% (inactive).
On to `CN1C/C(=C\c2ccccc2[N+](=O)[O-])C(=O)/C(=C/c2ccccc2[N+](=O)[O-])C1`, for which the growth inhibition in test [1] was -3.7% (inactive) and -14.4% (inactive); in test [2] it was 14.9% (inactive) and 28.8% (inactive); in test [3] it was 25.6% (inactive) and -49% (inactive); in test [4] it was 4.85% (inactive) and -8.9% (inactive); in test [5], 13.7% (inactive) and 21.4% (inactive); in test [6], 16.8% (inactive) and -29.1% (inactive).
`O=C(CCCC(=O)NO)NO`: the growth inhibition in test [1] is 5.4% (inactive) and 2.75% (inactive); in test [2] it was -2.25% (inactive) and 0.6% (inactive); in test [3], -1.3% (inactive) and -6.9% (inactive); in test [4] it was -8.15% (inactive) and -26.6% (inactive); in test [5], -5.05% (inactive) and -22.9% (inactive); in test [6], 2.65% (inactive) and -37.4% (inactive).
Consider `COc1cc2c(c(OC)c1OC)-c1ccc(OC)c(=O)cc1C([N+](C)(C)C)CC2` (configuration not stated), for which the growth inhibition in test [1] was 21.2% (inactive) and -13.3% (inactive); in test [2], 12.3% (inactive) and 7.7% (inactive); in test [3], 16.9% (inactive) and -18.1% (inactive); in test [4], -0.65% (inactive) and -11.1% (inactive); in test [5], -3% (inactive) and -0.4% (inactive); in test [6], 25.5% (inactive) and 7.4% (inactive).
In the case of `O=C(CCl)OCCC1CCCCC1`, the growth inhibition was 9.3% (inactive) and -7.6% (inactive) in test [1]; -16.7% (inactive) and -17.1% (inactive) in test [2]; 5.15% (inactive) and -10.8% (inactive) in test [3]; -8.7% (inactive) and -29.4% (inactive) in test [4]; 5.6% (inactive) and 6.1% (inactive) in test [5]; 1.4% (inactive) and -16.4% (inactive) in test [6].
Turning to `Cc1ccc(C(O)c2nnc(C(O)c3ccc(C)cc3)nn2)cc1` (configuration not stated), the growth inhibition in test [1] is 11.2% (inactive) and 33.9% (inactive); in test [2], 11.6% (inactive) and 29% (inactive); in test [3], -3.55% (inactive) and 71% (active); in test [4], 9.45% (inactive) and 16.4% (inactive); in test [5] it was 18.9% (inactive) and 21.2% (inactive); in test [6], 18.8% (inactive) and 40.5% (inactive).
As for `COC1OC2COCOC2C(O)C1O` (configuration not stated), the growth inhibition in test [1] was 16.4% (inactive) and 11.6% (inactive); in test [2], 17.1% (inactive) and 7.85% (inactive); in test [3], 10.9% (inactive) and 1.8% (inactive); in test [4], -53.6% (inactive) and -34.5% (inactive); in test [5], 14.9% (inactive) and 8.8% (inactive); in test [6] it was -4.9% (inactive) and 5.65% (inactive).
With `CCCC(=O)Oc1ccc(C(C)C)cc1`, the growth inhibition is 6% (inactive) and 13.8% (inactive) in test [1]; -22.3% (inactive) and -1.45% (inactive) in test [2]; -8.2% (inactive) and 2.05% (inactive) in test [3]; 10.4% (inactive) and -31.6% (inactive) in test [4]; -9.75% (inactive) and 13.3% (inactive) in test [5]; 5.8% (inactive) and 10.1% (inactive) in test [6].
On to `COc1c2occc2c(OC)c2c(=O)cc(C)oc12`, for which the growth inhibition in test [1] is 20.9% (inactive) and 2.55% (inactive); in test [2], -2.15% (inactive) and -27.4% (inactive); in test [3] it was 16.8% (inactive) and 9.95% (inactive); in test [4], -0.65% (inactive) and 8.7% (inactive); in test [5], 7.9% (inactive) and 5.95% (inactive); in test [6] it was 22.1% (inactive) and 9.4% (inactive).
For `Cc1ccc(S/C=C/C(=O)O)cc1`, the growth inhibition is -3% (inactive) and 19.8% (inactive) in test [1]; 18.5% (inactive) and -0.1% (inactive) in test [2]; 16.1% (inactive) and 20.4% (inactive) in test [3]; 7.7% (inactive) and 19.2% (inactive) in test [4]; -0.1% (inactive) and -6.05% (inactive) in test [5]; 20.6% (inactive) and 5.45% (inactive) in test [6].
Consider `CCN1C(=O)C=CC1=O`, for which the growth inhibition in test [1] is 3.4% (inactive) and -19.9% (inactive); in test [2] it was -2.55% (inactive) and 13.7% (inactive); in test [3], 11.8% (inactive) and -8.5% (inactive); in test [4] it was 6.8% (inactive) and -30% (inactive); in test [5] it was 8.8% (inactive) and -25.5% (inactive); in test [6], 3.55% (inactive) and -15.4% (inactive).
For `OCC1OCOC2C(CO)OCOC12` (configuration not stated), the growth inhibition is -9.2% (inactive) and -8.3% (inactive) in test [1]; -21.4% (inactive) and -3.75% (inactive) in test [2]; -9.95% (inactive) and 15.6% (inactive) in test [3]; 0.65% (inactive) and -36.2% (inactive) in test [4]; -13.8% (inactive) and -4.7% (inactive) in test [5]; -4.7% (inactive) and -3.1% (inactive) in test [6].
As for `CC(=O)OCC1OC(n2c(C)c(C)cc(C#N)c2=S)C(OC(C)=O)C(OC(C)=O)C1OC(C)=O` (configuration not stated), the growth inhibition in test [1] is -18.1% (inactive) and 18.2% (inactive); in test [2], -10.2% (inactive) and -13.2% (inactive); in test [3] it was -4.8% (inactive) and -4.05% (inactive); in test [4], -23.4% (inactive) and 18.9% (inactive); in test [5], -2.2% (inactive) and 18.7% (inactive); in test [6], 4.3% (inactive) and 14.9% (inactive).
In the case of `CCC(C)NC(=O)C1C2CC3OC(=O)C1C3C2` (configuration not stated), the growth inhibition in test [1] was 9.85% (inactive) and -12.7% (inactive); in test [2] it was -4.55% (inactive) and 5.6% (inactive); in test [3], -2.75% (inactive) and -18.9% (inactive); in test [4], -42.8% (inactive) and -40.3% (inactive); in test [5], -9.5% (inactive) and -6.5% (inactive); in test [6], 3.1% (inactive) and -5.65% (inactive).
As for `O=C1Nc2c(cc([N+](=O)[O-])cc2[N+](=O)[O-])C1=O`, the growth inhibition in test [1] is -8.6% (inactive) and 3.1% (inactive); in test [2], 7.6% (inactive) and -0.75% (inactive); in test [3], -5.1% (inactive) and 2.05% (inactive); in test [4] it was -0.05% (inactive) and -12.1% (inactive); in test [5], -2.4% (inactive) and 3.95% (inactive); in test [6], -1.1% (inactive) and 2.6% (inactive).
For `N#CC(Cc1ccccc1)c1ccccc1` (configuration not stated), the growth inhibition in test [1] is -65.7% (inactive) and 17.2% (inactive); in test [2], -12.5% (inactive) and 11.1% (inactive); in test [3], -18.1% (inactive) and 29.8% (inactive); in test [4], -24.8% (inactive) and 1.75% (inactive); in test [5] it was 0.45% (inactive) and -5% (inactive); in test [6] it was 3.45% (inactive) and 6.45% (inactive).
